The text below walks through data of PubChem BioAssay AID934 (National Center for Advancing Translational Sciences (NCATS), 2007).

Results filed as inconclusive are left out. Activity calls are given as the source filed them. Calls follow the shape of the dose curve; as a rule, active = well fitted activation curve with a large enough effect; inconclusive = small, poorly fitted or top-dose-only effect; inactive = flat fitted curve, though single readings scatter.

A short description of this experiment: Parental Cell Counter Screen for Stat Signaling Pathway Assay. Conditions: ME-180 (cervical carcinoma) parental cells, blue fluorescence artefact counter-screen; series mostly up to 38.3 µM; activity (fluorescence increase): at the top concentration. A digest of the protocol:
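Parental ME-180 cells (no SIE-bla reporter) plated overnight at 37 C, then given compound plus IL-6 at 40 pM final for 5 hr at 37 C. LiveBLAzer beta-lactamase substrate added for 2.5 hr at room temperature; fluorescence read at 460 and 530 nm emission with 405 nm excitation.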
For orientation: A counterscreen serves to expose hits that act by an unwanted route or on another target.
Consider `CCCCc1nc(NCCNC(=O)c2ccco2)c(C#N)c2c1CSC(C)(C)C2`, for which the “activity (fluorescence increase)” value is 25.9% (inactive).
In the case of `CC1CCN(CC[S-])CC1.O.O.[Cl][Pt]`, the “activity (fluorescence increase)” value was 28.3% (inactive).
Still for that read-out and setting: under `Fc1ccc2[nH]c3c(N4CCN(Cc5ccc6c(c5)OCO6)CC4)ncnc3c2c1` stands 12% (inactive); under `CCOC(=O)CCc1c(C)c(C#N)c2[nH]c3ccccc3n2c1=O`, 16.7% (inactive).
Still for that read-out and setting: under `Nc1ncnc2c1ncn2[C@@H]1O[C@@H](CO)[C@H](O)[C@@H]1O` stands 11.2% (inactive); under `CC(C)(C)c1nnc2sc(SCC(=O)c3ccccc3)nn2c1=O`, 13.9% (inactive).
As to `CCC(=O)Nc1nc(C)c(Oc2ccccc2)c(=O)[nH]1`, the “activity (fluorescence increase)” value is 1.85% (inactive).
Take `CC(C)N1CC=C2C(C#N)=C(N)C(C#N)(C#N)C(c3ccccc3)C2C1` (stereo not drawn): the Potency was 5.01 µM (active).
Consider `O=c1c(O)c(-c2ccc(O)c(O)c2)oc2cc(O)cc(O)c12`, for which the “activity (fluorescence increase)” value is 15.9% (inactive).
Same read-out and setting: the figure for `COc1cccc2c1C(=O)c1c(O)c3c(c(O)c1C2=O)C[C@](O)(C(=O)CO)C[C@H]3O[C@@H]1C[C@H](N)[C@H](O)[C@H](C)O1` is 10.3% (inactive); for `N=C(N)SCc1cccc2c(=O)cc(-c3ccccc3)oc12` it is 8.49% (inactive); for `N/C(=N\O)c1cn([C@@H]2O[C@@H](CO)[C@H](O)[C@@H]2O)c2ncnc(NO)c12` it is 18.9% (inactive).
For the compound `CC(C)C[C@H]1C(=O)N2CCC[C@H]2[C@]2(O)O[C@](NC(=O)[C@@H]3C=C4c5cccc6[nH]c(Br)c(c56)CC4N(C)C3)(C(C)C)C(=O)N12` (stereo partly drawn), the “activity (fluorescence increase)” value was 11.1% (inactive).
On the same count and under the same terms, the figure for `Nc1ncnc2c1ncn2[C@@H]1O[C@H](CO)[C@@H](O)[C@H]1O` is 1.85% (inactive); for `CC(C)(C)C1CCC2(CC1)C(C#N)=C(SCC(=O)Nc1ccccc1)NC(=O)C2C#N` (stereo not drawn) it is 24.1% (inactive); for `CCOC(=O)CSc1nnc2n(Cc3ccccc3)c(=O)c3c4c(sc3n12)CCC4` it is 16.7% (inactive).
With `COc1ccc(C[C@@H]2C(=O)N[C@H](C)C(=O)N(C)[C@@H]3Cc4ccc(cc4)Oc4cc(ccc4O)C[C@H](C(=O)N[C@@H](C)C(=O)N[C@H](C)C(=O)N2C)N(C)C3=O)cc1`, the “activity (fluorescence increase)” value was 10.4% (inactive).
Still for that read-out and setting: the figure for `Cc1ccccc1CNc1ncnc2c1ncn2[C@@H]1O[C@@H](CO)[C@H](O)[C@@H]1O` is 12.1% (inactive); for `CCOC(=O)N1CCC(=C2c3ccc(Cl)cc3CCc3cccnc32)CC1` it is 22.2% (inactive).
Turning to `CN1CCc2c(sc3ncn4nc(-c5ccccc5O)nc4c23)C1`, the Potency is 31.6 µM (active).
As to `COc1ccc2[nH]c3c(N4CCN(Cc5ccc6c(c5)OCO6)CC4)ncnc3c2c1`, the “activity (fluorescence increase)” value was 9.26% (inactive).
Turning to `CCSc1nc(N)c(C#N)c(-c2ccccc2Cl)c1C#N`, the “activity (fluorescence increase)” value is 13.9% (inactive).
The same measure, in the same setting: under `CCCCSc1nc(N)c(C#N)c(-c2cccs2)c1C#N` stands 38% (inactive); under `C=C1C(=O)O[C@@H]2[C@H]3O[C@]3(C)CCC=C(C)CC[C@@H]12`, -1.87% (inactive); under `OC[C@@H]1O[C@@H](n2cnc3c(SCc4ccccc4)ncnc32)[C@@H](O)[C@H]1O`, 0.926% (inactive).
On the same count and under the same terms, under `CC[C@@H]1CN2CCc3cc(OC)c(OC)cc3[C@H]2C[C@@H]1C[C@@H]1NCCc2cc(OC)c(OC)cc21` stands 9.35% (inactive); under `Cn1c(N2CCN(c3ccccn3)CC2)nc2c1c(=O)n(Cc1ccc(Cl)cc1)c(=O)n2C`, 13.9% (inactive).
Regarding `NCCSc1nc2ccccc2s1`, the “activity (fluorescence increase)” value is 11.3% (inactive).
`CCc1cc2c(=O)c(-c3nc4ccccc4[nH]3)coc2cc1OC(=O)N1CCOCC1`: the Potency is 12.6 µM (active).
For the compound `CC(=O)Oc1ccc(C(c2ccc(OC(C)=O)cc2)c2ccccn2)cc1`, the “activity (fluorescence increase)” value was 10.2% (inactive).
On the same count and under the same terms, under `O=C(O)c1c(Br)c(Br)c(Br)c(Br)c1C1c2ccc(O)cc2Oc2cc(O)ccc21` stands 8.49% (inactive); under `O=C(O)CCc1c2ccc(=O)c(O)c-2oc2c(O)c(O)ccc12`, -1.89% (inactive).
As for `COc1ccc2c(c1)c1c(C)c3cnccc3c(C)c1n2CCCN`, the Potency was 31.6 µM (active).
